The supplement of paper PMC9897528

Test system: Scedosporium aurantiacum CBS 136046
Assay: growth inhibition relative to DMSO control (OD600); higher = more antifungal activity, active = 80 or more; extreme values may be limits of the assay
Settings: 5 µM; 72 h; 37 °C
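Note: conidia screened in RPMI 1640 medium under 5% CO2, growth read by spectrophotometer, medium with 0.5% DMSO serving as the untreated reference.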

Growth inhibition, inactive:
O=C(O)CCNC(=O)c1ccccc1 36.7%
Cc1c(N)cccc1Cn1ccc(OCCc2cccs2)cc1=O 2.23%
CCOC(=O)/C=C/[C@H](C[C@@H]1CCNC1=O)NC(=O)[C@H](CC)n1cccc(NC(=O)c2cc(C)on2)c1=O 2%
O=C(Nc1nnc(-c2ccccc2)o1)c1ccc(F)cc1 31.3%
N[C@@H]1CN(c2c(F)cc3c(=O)c(C(=O)O)cn([C@@H]4C[C@@H]4F)c3c2Cl)CC12CC2 7.35%
C[C@@H](NC(=O)c1cccc(-c2cnc(-c3cc4ccccc4cn3)[nH]2)c1)c1ccc(F)cc1 18.9%
O=C(NCc1ccc2c3c(cccc13)C(=O)N2)c1cccs1 17%
C[C@H](NC(=O)C(=O)Nc1ccccc1C(C)(C)C)C(=O)N[C@@H](CC(=O)O)C(=O)COc1c(F)c(F)cc(F)c1F 11.6%
CCNC(=O)Nc1cn2c(-c3ncc(CC)cn3)cc(-c3cccnc3)cc2n1 0%
N#CCN1C(=O)COc2cc(F)c(N3C(=O)c4ccccc4C3=O)cc21 0%
CCCCc1ccc(-c2cc(C(=O)O)cc(-c3ccc(Cl)cc3)n2)cc1 37.3%
O=C(/C(=C/c1ccc(Cl)cc1Cl)n1ccnc1)c1ccc(Cl)cc1 59.4%
CC1(C)[C@H](C(=O)O)N2C(=O)C[C@H]2S1(=O)=O 0%
O=C(O)c1ccc(-c2ccc(O[C@H]3O[C@H](CO)[C@@H](O)[C@H](O)[C@@H]3O)cc2)cc1 10.9%
O=C(Cn1cnc2ccccc2c1=O)Nc1ccccc1 1.51%
CN(C)CCCOc1ccc(-c2ccc3ncc4c(c3c2)n(C2CCOCC2)c(=O)n4C)cn1 3.43%
O=C(Cc1ccccc1F)Nc1nc2ccccc2[nH]1 23.9%
Cc1ccc(N2CCC(CCOc3ccc(S(C)(=O)=O)cc3)CC2)nn1 24.5%
O=C(/C=C\n1cnc(-c2cc(C(F)(F)F)cc(C(F)(F)F)c2)n1)NNc1ccccn1 24.4%
CO/N=C(\C(=O)N[C@@H]1C(=O)N2C(C(=O)OCOC(=O)C(C)(C)C)=C(/C=C\c3scnc3C)CS[C@H]12)c1csc(N)n1 0%
O=C1NC(=S)N/C1=C\c1cc(Br)cc(Br)c1O 12.6%
CCCC1(C2CC2)c2cc(Cl)ccc2NC(=O)N1C (stereo not drawn) 18.8%
N#Cc1c(F)c(Cl)c(NCc2ccccc2)c(C#N)c1F 38.1%
